Source: PubChem BioAssay AID2685 (National Center for Advancing Translational Sciences (NCATS), 2010)
The whole screen tested about 320,000 compounds, of which about 2,100 (0.66%) were called active. Inconclusive results (about 53%) are left out. Calls come from the whole dose curve; as a rule, active = well fitted inhibition curve with a large enough effect in the signal ratio, with a control signal flat (not every such curve was filed as active); inconclusive = small, poorly fitted or top-dose-only effect, or effect the other way, or a change in a side signal; inactive = flat fitted curve, though single readings scatter; the % refers to the signal ratio. What follows is part of a selection rich in actives, with near analogues and random picks from the rest.

Experiment: qHTS Assay for Lipid Storage Modulators in Drosophila S3 Cells;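 for cell number change: cells counted by Cell Tracker Red CMTPX staining in the red channel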
Conditions: BODIPY lipid droplet fluorescence, 18-24 h, cells fed with added oleic acid; cell number change: measured here: cell count max response; series mostly up to 46.1 µM
Source text: NIH Molecular Libraries Probe Production Centers Network [MLPCN] NIH Chemical Genomics Center [NCGC] MLPCN Grant: 1 R03 MH085686-01 Assay Submitter (PI): Beller, Mathias; Max-Planck-Institut fur Biophysikalische Chemie NCGC Assay Overview: Storing lipids as a reservoir for energy or the anabolism of elementary metabolites is a common feature of probably all cells and is conserved from bacteria to humans. The universal cellular lipid storage organelle is the so-called lipid storage droplet (LD). Although ubiquitous, LDs share a simple structure composed of a hydrophobic core that harbors the storage lipids, which is shielded by a droplet-specific phospholipid monolayer to which proteins are attached. The current model of LD biogenesis involves an incorporation of the lipid core into the membrane leaflets of the endoplasmic reticulum (ER) followed by a subsequent budding-like maturation of a LD, which ultimately pinches off. Once released, LD volume can increase by localized lipogenesis or fusion of existing droplet. Storage lipids are re-mobilized enzymatically by lipase activity. Lipase regulation in the adipocyte is heavily studied and involves multiple components including catecholamine signaling, the LD-associated proteins Perilipin and comparative gene identification (CGI-58) and at least two lipases named hormone sensitive lipase (HSL) and adipocyte triglyceride lipase (ATGL). LD regulation outside of the adipocyte is poorly understood and only few components are known. However, there is an urgent need to learn more about ectopic fat depots as mislocalized storage of lipids, for example in the liver or muscle, is an eminent health problem associated with insulin resistance or the metabolic syndrome. We developed a laser-scanning cytometer assay to enable 1,536-well screening and combined the results of the small molecules screen with an RNAi database based on lipid storage.
Triacsin C (Sigma-Aldrich T-4540), an inhibitor of long-chain fatty acyl CoA synthetase that blocks synthesis of triglycerides, was used as a positive control for lipid under-storage. A total of 23 nL of compound solution of different concentrations were transferred to the assay plates using a Kalypsys pin tool equipped with a 1,536-pin array containing 10-nL slotted pins (FP1S10, 0.457-mm diameter, 50.8 mm long; V&P Scientific). One microliter of oleic acid (400 uM) was added, and the plate was lidded with stainless steel rubber gasket lined lids containing pinholes. […] Fluorescence was detected by excitation of the fluorophores with a 488-nm laser on an Acumen Explorer (TTP Lab Tech). The total intensity in channel 2 (500-530 nm) reflected lipid droplet accumulation. Cells were detected using channel 3 (575-640 nm) with 5-um width and 100-um depth filters. The ratio of the number of objects in PMT channel 2 over the number of objects in PMT channel 3 was also calculated. Percent activity was computed relative to an internal control (100% inhibited lipid droplet deposition due to the presence of 20 uM Triacsin C), which was added to 32 wells/plate.
Potency is the fitted concentration of half-maximal effect.

Question: For `CCc1c(C)sc(NC(=O)Cc2ccccc2OC)c1C(=O)N1CCOCC1`, which Potency is on record?
Answer: inactive

Question: And the cell number change?
Answer: -8.21%

Question: For `O=C(O)CCCCN1C(=O)/C(=C\c2ccc(OCc3ccccc3)c(OCc3ccccc3)c2)SC1=S`, which Potency is on record?
Answer: inactive

Question: What about the cell number change of the same compound?
Answer: -10.9%

Question: Which Potency does the source give for `Cc1cccc(NC(=O)CS(=O)(=O)c2cn(C)c3ccccc23)c1` here?
Answer: inactive

Question: And the cell number change?
Answer: -0.98%

Question: Which Potency does the source give for `Cc1n[nH]c(C)c1S(=O)(=O)N1CCc2ccccc2C1` here?
Answer: inactive

Question: What about the cell number change of the same compound?
Answer: 24.8%

Question: Which results are given for `COc1ccc2c(c1)C(=O)N(c1ccccc1)C(=O)C2`?
Answer: Potency: 23.1 µM (active); cell number change: -11.7%

Question: For `CCCN1CCc2c(sc(NC(=S)NC(=O)c3ccccc3)c2C#N)C1`, which Potency is on record?
Answer: inactive

Question: What about the cell number change of the same compound?
Answer: 3.88%

Question: With `COc1ccccc1CNS(=O)(=O)c1ccc(-n2cccn2)cc1` as the compound, how does the Potency read?
Answer: inactive

Question: And the cell number change?
Answer: -13.2%

Question: With `COC(=O)c1ccc(OC(=O)c2ccccn2)cc1` as the compound, how does the Potency read?
Answer: inactive

Question: And the cell number change?
Answer: 10.3%

Question: With `O=C(Nc1cccc(Cl)c1)Nc1ccon1` as the compound, how does the Potency read?
Answer: inactive

Question: And the cell number change?
Answer: -26.2%

Question: Which results are given for `COCc1nnc(NC(=O)CSc2ccccc2)s1`?
Answer: Potency: inactive; cell number change: -1.84%

Question: With `CCOC(=O)C1CCCN(C(=O)C2CCN(S(=O)(=O)c3c(C)noc3/C=C/c3ccccc3F)CC2)C1` (stereo not given) as the compound, how does the Potency read?
Answer: inactive

Question: What about the cell number change of the same compound?
Answer: 2.99%

Question: Which results are given for `Cc1cc(C(=O)Nc2cccc(NC(=O)c3ccco3)c2)ccc1[N+](=O)[O-]`?
Answer: Potency: 1.84 µM (active); cell number change: -29.7%

Question: Which Potency does the source give for `Cc1cc2nc(SCC(=O)N(C)C)c3c(c2cc1C)CCCC3` here?
Answer: inactive

Question: What about the cell number change of the same compound?
Answer: -15.1%

Question: Which Potency does the source give for `CCc1c(C)nc(N)n2c(SCC(=O)NC3CCCCC3)nnc12` here?
Answer: 1.3 µM (active)

Question: What about the cell number change of the same compound?
Answer: 19.2%

Question: With `N#CN=C1CCCCCN1CC(N)=O` as the compound, how does the Potency read?
Answer: 0.731 µM (active)

Question: And the cell number change?
Answer: -10.9%

Question: With `CC(C)CNC(=O)C(=O)Nc1cc2c3c(c1)CCC(=O)N3CCC2` as the compound, how does the Potency read?
Answer: inactive

Question: For `O=C(/C=C/Nc1ccc(Br)cn1)c1cccc(OC(F)F)c1`, which Potency is on record?
Answer: inactive

Question: What about the cell number change of the same compound?
Answer: 16.6%

Question: Which Potency does the source give for `COCCNC(=O)CSc1nnc(NC(=O)C2CC(=O)N(c3ccccc3OC)C2)s1` (stereo not given) here?
Answer: inactive

Question: And the cell number change?
Answer: 3.03%

Question: For `COc1cccc(C(=O)Nc2nnc(S(=O)(=O)N(C)Cc3ccc(F)cc3)s2)c1`, which Potency is on record?
Answer: 29.1 µM (active)

Question: What about the cell number change of the same compound?
Answer: -17.9%

Question: Which results are given for `COc1cccc(NC(=O)Cn2nnc(C(=O)NCCc3ccccc3)c2N)c1`?
Answer: Potency: 20.6 µM (active); cell number change: 2.67%

Question: What does the source list for `Cc1ccccc1C(=O)NC1CCN(CC(=O)Nc2ccccc2)CC1`?
Answer: Potency: inactive; cell number change: -25.1%

Question: What does the source list for `Cn1c(SCc2ccccc2Cl)nc2c1c(=O)[nH]c(=O)n2C`?
Answer: Potency: inactive; cell number change: 3.04%

Question: With `O=C(O)CC(C(=O)Nc1ccc(Cl)cc1Cl)C1CCCO1` (stereo not given) as the compound, how does the Potency read?
Answer: inactive

Question: And the cell number change?
Answer: 5.73%

Question: Which Potency does the source give for `N#Cc1ccc(CN2CCN(C(=O)CCNS(=O)(=O)c3ccc(F)c(Cl)c3)CC2)cc1` here?
Answer: 20.6 µM (active)

Question: And the cell number change?
Answer: -29%

Question: With `C=CC(C)N1C(=O)S/C(=C\c2ccc(N3CCOCC3)cc2C)C1=O` (stereo not given) as the compound, how does the Potency read?
Answer: 4.11 µM (active)

Question: Which results are given for `Cc1ccc(NC(=O)CCNS(=O)(=O)c2ccc3[nH]c(=O)oc3c2)c(Cl)c1`?
Answer: Potency: inactive; cell number change: -2.47%

Question: What does the source list for `COc1ccc(Oc2cccc(Cl)c2CNC(=O)CCCC(=O)O)cc1`?
Answer: Potency: inactive; cell number change: -4.23%

Question: With `CC1CCCCN1C(=O)c1ccc(Br)o1` (stereo not given) as the compound, how does the Potency read?
Answer: inactive

Question: What about the cell number change of the same compound?
Answer: 0.829%

Question: For `CCN(c1ccccc1)S(=O)(=O)c1c[nH]c2ccc([N+](=O)[O-])cc12`, which Potency is on record?
Answer: 5.8 µM (active)

Question: And the cell number change?
Answer: -8.56%

Question: Which results are given for `Cc1ccc(S(=O)(=O)N2CCC(=O)N(CCOCc3ccccc3C)CC2)cc1`?
Answer: Potency: inactive; cell number change: -1.04%

Question: For `O=C(CSc1nc2ccccc2[nH]1)N1c2ccccc2Sc2ccccc21`, which Potency is on record?
Answer: 16.4 µM (active)

Question: And the cell number change?
Answer: -14%

Question: Which Potency does the source give for `CCC1CCCCN1C(=O)CSc1nnc(CNC(=O)c2cc(OC)c(OC)c(OC)c2)o1` (stereo not given) here?
Answer: inactive

Question: Which Potency does the source give for `Cc1cc(C)c(S(=O)(=O)/N=C2\C=C(Nc3ccc(C(=O)O)cc3)C(=O)c3ccccc32)c(C)c1` here?
Answer: 0.92 µM (active)

Question: And the cell number change?
Answer: 11.7%

Question: Which results are given for `COc1ccc(S(=O)(=O)N(C)CC(=O)Nc2ccc3c(c2)OCO3)cc1`?
Answer: Potency: inactive; cell number change: -1.44%

Question: Which results are given for `COc1cccc(CNC(=O)CCCn2ncn3c(cc4occc43)c2=O)c1`?
Answer: Potency: inactive; cell number change: -2.59%

Question: For `CCOc1ccc(NC(=O)CCC(=O)NNC(=O)c2ccco2)cc1`, which Potency is on record?
Answer: inactive

Question: Which Potency does the source give for `Cc1ccc(C(=O)N2CCN(c3ccc(NC(=O)c4cccnc4)cc3)CC2)cc1` here?
Answer: inactive

Question: What about the cell number change of the same compound?
Answer: 4.57%

Question: For `COc1ccc(S(=O)(=O)N2CCOC2CNC(=O)C(=O)NCc2ccncc2)cc1` (stereo not given), which Potency is on record?
Answer: inactive

Question: What about the cell number change of the same compound?
Answer: -15.1%

Question: Which Potency does the source give for `CS(=O)(=O)c1ccccc1C(=O)N(CCc1ccccc1)Cc1ccccc1` here?
Answer: inactive

Question: And the cell number change?
Answer: -4.69%

Question: Which results are given for `CCn1c(=S)[nH]c2cc(C(=O)OC)ccc2c1=O`?
Answer: Potency: inactive; cell number change: 11.1%

Question: Which Potency does the source give for `COc1ccc(C/C(N)=N/n2cnnc2)cc1Cl` here?
Answer: inactive

Question: Which results are given for `CCOC(=O)c1sc2nc3n(c(=O)c2c1C)CCCCC3`?
Answer: Potency: inactive; cell number change: -6.59%

Question: For `O=C(NCCc1ccccc1)C1CCCN(C(=O)Nc2ccc(F)cc2)C1` (stereo not given), which Potency is on record?
Answer: inactive

Question: And the cell number change?
Answer: 16.8%

Question: With `COc1ccc(OC)c(NC2=NC3(CCCC3)N=C(N)N2)c1` as the compound, how does the Potency read?
Answer: inactive

Question: What about the cell number change of the same compound?
Answer: -7.97%

Question: With `N=c1c(C(=O)NCc2ccco2)cc2c(=O)n3ccccc3nc2n1Cc1ccccc1` as the compound, how does the Potency read?
Answer: inactive

Question: And the cell number change?
Answer: -4.14%

Question: Which results are given for `Nc1nonc1-n1nnc(C(=O)N/N=C/c2ccccc2Br)c1CN1CCCC1`?
Answer: Potency: inactive; cell number change: -1.9%

Question: Which Potency does the source give for `COc1ccc(-c2cc(C(=O)N3CCCCCC3)c3ccccc3n2)c(OC)c1` here?
Answer: inactive

Question: For `CCC(C)(CC(=O)Nc1nccs1)c1ccccc1` (stereo not given), which Potency is on record?
Answer: inactive

Question: And the cell number change?
Answer: 7.48%
